The whole screen tested about 2,300 compounds, of which about 790 (34%) were called active. The rule behind the calls is not given here. The list shows a part of the results. Results with a measured potency or affinity are listed apart.

This assay in a line: THP-1 cell cytotoxicity, dose response, cytotoxicity control for non-replicating M. tuberculosis project (AID 489025). To be noted: THP-1 cell viability; series mostly up to 40 µM.
For the molecule `CCOC(=O)C(=O)NC12CC3CC(CC(C3)C1)C2`, the result was inactive.
On to `O=C(CCS(=O)(=O)Cc1ccccc1)Nc1ncc([N+](=O)[O-])s1`, for which the outcome was inactive.
Turning to `O=C(COC(=O)c1ccc(Br)o1)Nc1ncc([N+](=O)[O-])s1`, the molecule was classed as inactive.
For the molecule `O=C(NCCC1CCCC1)c1cccs1`, the call was inactive.
Turning to `C/C(=N\NC(=O)c1cccs1)c1ccc2c(c1)OCO2`, the molecule was called inactive.
Consider `CCC(=O)c1ccc(OCC(=O)OCC(=O)N2CCc3ccccc3C2)cc1`, for which the molecule was called inactive.
For `O=C(OCC(=O)N1CCc2ccccc21)c1ccc([N+](=O)[O-])cc1`, the outcome was inactive.
Consider `COC(=O)COc1ccc2cc(-c3ccc(OC)cc3)c(=O)oc2c1`, for which the call was inactive.
The result for `Cc1cccc(NCCC(=O)c2ccc([N+](=O)[O-])cc2)c1C` reads “inactive”.
The result for `O=C(NCc1ccc(F)cc1)c1ccc(Br)o1` reads “inactive”.
The result for `O=C(Nc1ccc([N+](=O)[O-])cc1)c1ccc(Cn2cc([N+](=O)[O-])cn2)cc1` reads “inactive”; that for `COc1ccc(NC(=O)c2ccc(-c3ccc([N+](=O)[O-])cc3)o2)cc1OC`, “inactive”; that for `Cc1ccc(CCC(=O)Nc2ccc(C)c(C)c2)o1`, “inactive”.
As for `Cc1cccc(NC(=O)c2n[nH]c([N+](=O)[O-])c2Br)c1C`, the molecule was classed as inactive.
The result for `O=C(NCc1ccc(Cl)cc1)c1n[nH]c([N+](=O)[O-])c1Cl` reads “inactive”; that for `CCC1CCc2sc(C(=O)NCC3CCCO3)cc2C1` (stereo unspecified), “inactive”.
The result for `CN1CCN(c2c(F)cc3c(=O)c(C(=O)O)cn4c3c2SCC4)CC1` reads “inactive”.
Turning to `Cc1cc(C=C2C(=O)N(C)C(=S)N(C)C2=O)c(C)n1-c1cccnc1`, the outcome was inactive.
`Cc1cccc(NC(=O)COC(=O)CCc2c[nH]c3ccccc23)c1C`: the call was inactive.
With `CC(=O)c1ccc(-c2nnc(CCC(=O)N(C)Cc3cccc4cnccc34)o2)s1`, the molecule was classed as inactive.
With `CN1C(=O)CC(Sc2ccccc2C(=O)O)C1=O` (stereo unspecified), the result was inactive.
As to `O=C(COC(=O)c1ccc(Cl)s1)c1ccc[nH]1`, the call was inactive.
Regarding `COC(=O)[C@H](CC(C)C)NC(=O)NCCC1=CCCCC1`, the result was inactive.
As for `CCn1nnc(NC(=O)COc2ccc(C3CCCCC3)cc2)n1`, the entry is “inactive”; as for `CC12CN3CC(C)(CN(C1)C3c1ccc([N+](=O)[O-])o1)C2` (stereo unspecified), “inactive”.
The result for `COc1ccccc1NC(=O)C(=O)/C=C(\O)c1ccccc1` reads “inactive”; that for `CC1CC(C)CN(C(=O)COC(=O)c2ccc([N+](=O)[O-])o2)C1` (stereo unspecified), “inactive”; that for `CCn1nnc(NC(=O)c2ccc(-c3ccc(Cl)cc3)o2)n1`, “inactive”.
The result for `COc1ccccc1CCNC(=O)c1ccc(C)o1` reads “inactive”; that for `COc1ccc(OCCCC(=O)Nc2ccc(N3CCOCC3)cc2)cc1`, “inactive”.
Turning to `CCOC(=O)CCNC(=O)c1ccc2nc(C3CCCCC3)oc2c1`, the molecule was called inactive.

These data come from PubChem BioAssay AID489025 (Southern Research Specialized Biocontainment Screening …, 2010).
